# Pf Dd2 growth = qHTS Primary assay for Inhibitors of Plasmodium falciparum Dd2 growth in vitro; P. falciparum Dd2 growth, SYBR Green, 72 h; Potency, µM (highest dose often 28.9 µM), for the others: at the top dose activity, negative = inhibition, actives largely listed as inhibitors; actives 4.3% (n = 120,000); AID 1347417, 2020; active = well fitted inhibition curve with a large enough effect;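 note: plate controls were DMSO vehicle for no effect and reference drug for full effect; nearly all actives have a fitted effect of over 65% in size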
#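 Infected erythrocytes (Dd2, 0.3% parasitemia, 2.5% hematocrit final) are added to compound in RPMI-1640/Albumax II medium, grown 72 h at 37C in low oxygen, then lysed with saponin/Triton-X containing SYBR Green and read by fluorescence.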
# * hit, by the source's call; i = inactive; [ ] = dose if it differs, or a comment. The entries come from a sample that favours hits as a whole. Potency is the fitted concentration of half-maximal effect.
SMILES,Pf Dd2 growth
COc1ccc(Nc2ncc(-c3ccccc3OC)c3c2OCC3)cc1,i
CC(=O)Nc1ccc(CN2CC3(C2)C(=O)N(Cc2ccc(C)o2)C(=O)[C@@H]2C[C@@H](O)CN23)cc1,-20%
Cc1cccc(C(=O)N2CCC(C(NC(=O)c3ccccc3)C(=O)N3CCCCC3)CC2)c1 (configuration not stated),11µM*
CC1=C[C@@H](CNC(=O)C(C)(C)C)[C@H](C(C)C)C[C@H]1Cc1nnc(-c2ccncc2)o1,-10%[44.1 µM]
COc1cc(CNC(C)Cn2nc(C)cc2C)ccc1OCCN1CCCC1 (configuration not stated),3.5µM*
C[C@@H]1CN(c2ccc3nnc(-c4ccccn4)n3n2)C[C@H](C)O1,21%[44.1 µM]
COc1cccc(CN2C(=O)C3(SCC(=O)N3c3ccc(C)c(Cl)c3)c3ccccc32)c1 (configuration not stated),i
COc1cc(C2c3c(oc4ccccc4c3=O)C(=O)N2Cc2ccc(C)cc2)ccc1O (configuration not stated),15%
O=C(NCCn1ccn2nc(-c3ccc(F)cc3)cc2c1=O)c1ccc(F)c(Cl)c1,i
COC[C@]1(O)CCN(S(=O)(=O)c2cccc(C(=O)O)c2)CC1(C)C,-17%
Cc1nc(CN2C(=O)OC3(CCN(Cc4ccc(C(C)C)cc4)CC3)C2(C)c2ccccc2)cs1 (configuration not stated),-2%
CC(CNc1nccc(C2(c3ccccc3Cl)CCNCC2)n1)CN(C)C (configuration not stated),-12%
CN1CCCN(S(=O)(=O)c2ccc3c(c2)OCCO3)c2ccccc21,-23%
Cc1ccc(OCC(O)Cn2c(=N)n(CCN3CCCCC3)c3ccccc32)cc1 (configuration not stated),2.8µM*
Cc1nn(C)c(C)c1CCC(=O)N1CCN(c2ccc(C#N)cc2)C(=O)C1,5%
CCn1cc(S(=O)(=O)N2CCC3(CCCN(CC4CC4)C3=O)C2)cn1 (configuration not stated),-6%
C[C@]1(O)CCN(C(=O)CCc2c[nH]c3ccccc23)C[C@@H]1O,4%
COc1ccccc1CCc1nc(C2CC(=O)N(c3ccc(F)c(Cl)c3)C2)no1 (configuration not stated),58%
COCc1nc(-c2ccc(OC3CCN(S(=O)(=O)c4c(C)noc4C)C3)cc2)no1 (configuration not stated),1%[5.79 µM]
O=C([C@@H]1C[C@H](Oc2ccccc2)CN1S(=O)(=O)Cc1ccccc1)N1CCOCC1,1%
CCC1=Nc2cc(C(=O)NC3CCCC3)ccc2Sc2ccc(Cl)cc21,4.5µM*
c1ccc(Nc2cc3c(cn2)CN(Cc2ccn[nH]2)CCN3)cc1,i
CCOc1cc(=O)n2c(c1C(=O)Nc1cccc(C)c1)CCCC2,22%
COc1ccc(-c2noc(-c3cccn3CC(=O)Nc3cccc(C)c3)n2)cc1F,-5%
CCOC(=O)c1sc(NC(=O)c2nc3nc(C)cc(C(F)F)n3n2)c(C(=O)OC)c1C,-32%
SMILES,Pf Dd2 growth
COc1cc(C(=O)Nc2nonc2-c2ccc(C)c(C)c2)cc(OC)c1OC,8%
CC(C)NC(=O)C(NC(=O)c1ccc2c(c1)OCO2)C1CCN(C(=O)c2ccc(F)cc2)CC1 (configuration not stated),-12%
CCCN1C(=O)c2[nH]nc(-c3ccccc3)c2C1c1cccc(O)c1 (configuration not stated),-19%
COc1ccc(C(C)NC(=O)c2nnn3cc(C)[nH]c(=O)c23)cc1 (configuration not stated),-7%
O=S(=O)(c1cccc(Cl)c1)c1nnn2c1nc(NCc1ccc3c(c1)OCO3)c1sccc12,-11%
COCC(=O)N1CCCCCCNC(=O)[C@@H]2CCCC[C@@H]21,25%
Cc1ccc(C#N)c(N2CCC(c3nnc(Cn4cncn4)n3C)CC2)n1,5%
Cc1noc2c(-c3ccc(N4CCOCC4)cc3)cc(-c3ccccc3)nc12,i
CCc1nncn1C1CCN(C(=O)c2cccc(Cl)c2)CC1,-12%
Cc1ccc(CNCc2c(C(=O)O)n(Cc3ccc(C)cc3)c3cc(C)ccc23)cc1,-13%
CCOc1ccc(C(=O)N2CCC3(CCCN(C)C3=O)C2)o1 (configuration not stated),4%
Cc1cnc(C2CC2)n1C1CCCN(Cc2ccccc2)C1 (configuration not stated),i
COc1cc(CN2CCOCC2)ccc1OCC(O)CN1CCSCC1 (configuration not stated),-8%
CC1(C)N=C(c2ccccc2)C(=O)N1CC(=O)NC1CCc2ccccc21 (configuration not stated),-13%
Cc1ccc(CSCC(=O)N2CCN(c3ccc(F)cc3)CC2)cc1,19%
COc1ccc(CCN2C(=O)N(c3ccccc3)C(=O)C2CC(=O)Nc2ccccc2)cc1 (configuration not stated),i
Cn1nc(-c2ccccc2)cc1C(=O)N1CCNCC(O)C1 (configuration not stated),-16%
COc1ccccc1C(=O)Nc1ccc2nc(SCC(=O)N(C)c3ccccc3)sc2c1,8.9µM*
CCCN1CCN(CCCNC(=O)c2ccc3c(c2)sc2nc(-c4ccc(OCC)cc4)cn23)CC1,1.3µM*
COc1ccc(F)c(CN2CCCN3CCC[C@H]3C2)c1Cl,13µM*
COc1ccc(-n2nc3c(N4CCCC(C(=O)NCCc5ccccc5C)C4)nnc(C)c3c2C)cc1 (configuration not stated),8.9µM*
COC1CN(c2ccc(C)cc2)C12CCN(C(=O)C1CCCC1)CC2 (configuration not stated),-5%
CC1=C[C@@H](CNC(=O)C2CCCCC2)[C@H](C(C)C)C[C@H]1Cc1nc2ccccc2n1C,10µM*
CCOc1ccc(-c2nonc2NC(=O)c2ccco2)cc1OCC,2.5µM*
Cc1ncoc1C(=O)N1CCC(C2CCN(S(C)(=O)=O)CC2)C1 (configuration not stated),-12%
SMILES,Pf Dd2 growth
CCc1cccc(NC(=O)Cn2c(N(C)Cc3ccccc3)nc(C)cc2=O)c1,i
Cc1nc(C)c(C(=O)N2CCC(Cc3noc(-c4ccccc4)n3)C2)s1 (configuration not stated),-26%
CC(C)CCN1CCC(O)(c2csc(CN3CC[C@@H](O)C3)n2)CC1,-16%[44.1 µM]
CCC(CC)NC(=O)CC1CCCN(c2cnn(CC)c(=O)c2)C1 (configuration not stated),-9%
Cc1nc(N2CCN(C(=O)Cc3ccccc3Cl)CC2)cc(C(F)(F)F)n1,-18%
Cc1nn(C)cc1C(=O)N1CCC2(CC1)CC(c1ccccc1)C(=O)N2 (configuration not stated),1%
O=C(O)Cc1cccn1-c1cccc(Cl)c1,i
Cc1ccccc1CC(=O)N1C[C@@H](COc2ccccc2)[C@H](C(N)=O)C1,-11%
COc1ccccc1-c1nc(C(=O)NC2CC2)n2ccccc12,i
Cc1ccc(C)c(S(=O)(=O)c2nnn3c2nc(N2CCCCC2)c2ccccc23)c1,13µM*

# High-throughput results as filed in PubChem BioAssay.
